The supplement of paper PMC7411640
Structures can show the parent of a compound that is named as a salt.

System: MDA-MB-468
Experiment: phospho-S6 immunofluorescence (DAPI-normalised), per-plate z-score; higher = higher phospho-S6 signal (less pathway suppression)
Conditions: 24 h
Protocol: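 GPCR-targeted compound library (MedChemExpress HY-L006) tested on MDA-MB-468 PTEN-null TNBC cells in 384-well plates at 0.1, 1 or 10 uM, combined with vehicle, GDC0941 450 nM or lapatinib 1 uM, for 24 h. Phospho-S6 (S240/244) immunofluorescence normalised to DAPI and expressed as a per-plate z-score; values are the mean of biological triplicates.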

Row | Compound | phospho-S6 immunofluorescence (z-score) (co-treatment: GDC0941 450 nM) | phospho-S6 immunofluorescence (z-score) (co-treatment: lapatinib 1 uM) | phospho-S6 immunofluorescence (z-score) (co-treatment: vehicle)
1 | CN1[C@@H]2CC[C@H]1C[C@@H](OC(c1ccccc1)c1ccccc1)C2 [Benztropine (mesylate)] (compound 10 µM) | 1.67 | -1.69 | 0.29
2 | COc1ccc(CCN2CCN(CCCc3ccccc3)CC2)cc1OC [SA4503 (dihydrochloride)] (compound 10 µM) | 0.13 | -0.13 | -0.47
3 | CCN(CC)CCOC(=O)[C@@H](Cc1cccc2ccccc12)C[C@@H]1CCCO1 [Naftidrofuryl (oxalate)] (compound 10 µM) | -1.27 | -0.87 | -1.37
4 | CN(C)CCCN1c2ccccc2Sc2ccc(C(F)(F)F)cc21 [Triflupromazine (hydrochloride)] (compound 10 µM) | -0.42 | -2.74 | 2.53
5 | CC1(C)O[C@@H]2C[C@H]3[C@@H]4CCC5=CC(=O)C=C[C@]5(C)[C@H]4[C@@H](O)C[C@]3(C)[C@]2(C(=O)CO)O1 [Desonide] (compound 10 µM) | -0.1 | 0.54 | 1.16
6 | CCCN(CCC)CCc1cccc2c1CC(=O)N2 [Ropinirole (hydrochloride)] (compound 10 µM) | 0.64 | 1.04 | 1.01
7 | NCCCC[C@H](NC(=O)[C@@H]1CCCN1C(=O)[C@@H]1CSSC[C@H](NC(=O)CNC(=O)CNC(=O)CN)C(=O)N[C@@H](Cc2ccc(O)cc2)C(=O)N[C@@H](Cc2ccccc2)C(=O)N[C@@H](CCC(N)=O)C(=O)N[C@@H](CC(N)=O)C(=O)N1)C(=O)NCC(N)=O [Terlipressin] (compound 10 µM) | 0.05 | 0.98 | 0.08
8 | Cn1cc(C(=O)[C@@H]2CCc3[nH]cnc3C2)c2ccccc21 [Ramosetron (Hydrochloride)] (compound 10 µM) | -1.27 | 0 | -0.92
9 | Cc1sc(C)c(C(=O)NC2(c3ccc(C(=O)O)cc3)CC2)c1Cc1ccc(C(F)(F)F)cc1 (compound 10 µM) | -1.42 | -0.58 | 0.73
10 | C[C@]12CCC(=O)C=C1CC[C@@H]1[C@@H]2CC[C@@]2(C)[C@H]1CC[C@]2(O)C(=O)CO [Cortodoxone] (compound 10 µM) | -0.95 | 1.37 | -0.43
11 | OCCOCCN1CCN(C2=Nc3ccccc3Sc3ccccc32)CC1 [Quetiapine (fumarate)] (compound 10 µM) | -0.84 | 0.29 | -0.03
12 | COc1cc(N)cn[n+]1-c1ccccc1 [Amezinium (methylsulfate)] (compound 10 µM) | -0.21 | 1.19 | 0.03
13 | COc1cc(C(=O)N(CCCc2ccccc2)Cc2ccc(CC(=O)O)cc2)cc(OC)c1C (compound 10 µM) | -0.21 | 0.49 | -0.17
14 | Cn1c(SCC(=O)N2CCC[C@H]2C(=O)Nc2ccccc2-c2ccccc2)nc2ccccc21 (compound 10 µM) | 0.08 | 1.59 | 0.81
15 | CN1CCN(C2=Nc3cc(Cl)ccc3Nc3ccccc32)CC1 [Clozapine] (compound 10 µM) | -0.16 | -0.32 | -0.32
16 | CN1CCCC(n2nc(Cc3ccc(Cl)cc3)c3ccccc3c2=O)CC1 (stereo unspecified) [Azelastine (hydrochloride)] (compound 10 µM) | 0.6 | -0.25 | 0.16
17 | N=C(N)NCCC[C@H](NC(=O)[C@H](Cc1ccccc1)NC(=O)[C@@H]1CCCN1C(=O)[C@H](CO)NC(=O)[C@H](Cc1ccccc1)NC(=O)CNC(=O)[C@@H]1CCCN1C(=O)[C@@H]1CCCN1C(=O)[C@@H](N)CCCNC(=N)N)C(=O)O [Bradykinin] (compound 10 µM) | -0.14 | 0.5 | -0.36
18 | CN1C2CCCC1CC(NC(=O)c1nn(C)c3ccccc13)C2 (stereo unspecified) [Granisetron (Hydrochloride)] (compound 10 µM) | 1.08 | 0.62 | -0.01
19 | CCN(CC)CCCC(C)Nc1nc(C)cc(Nc2ccc3nc(C)cc(N)c3c2)n1 (stereo unspecified) (compound 10 µM) | 0.95 | 1.82 | 0.49
20 | CCCCc1ncc(/C=C(\Cc2cccs2)C(=O)O)n1Cc1ccc(C(=O)O)cc1 [Eprosartan (mesylate)] (compound 10 µM) | 0.37 | 0.05 | 0.01
21 | CC(=O)Oc1cc(C(C)C)c(OCCN(C)C)cc1C [Moxisylyte (hydrochloride)] (compound 10 µM) | 0.49 | -0.11 | -1.23
22 | CC(C)NCC(O)COc1cccc2ccccc12 (stereo unspecified) [Propranolol (hydrochloride)] (compound 10 µM) | 0.53 | 0.73 | 0.21
